The antibiotic and cytotoxicity screens of Wong et al. (2023)
Out of some 39,000 compounds screened, about 3,300 (8.5%) were called active. The full list was thinned out, with actives kept by preference.

The molecules below were run on HepG2 (assay: cytotoxicity call (relative viability < 0.9)). Conditions: 10 µM.

Structure (SMILES) | cytotoxicity call
Cc1cc(C(=O)Nc2cccc3c2O[C@H](CN(C)C(=O)NC(C)C)[C@H](C)CN([C@H](C)CO)C3=O)n(C)n1 | inactive
C[C@H](CO)N1C[C@H](C)[C@H](CN(C)C(=O)Nc2ccc3c(c2)OCO3)OCc2cnnn2CCCC1=O | inactive
C[C@H]1CN([C@@H](C)CO)C(=O)c2cc(NS(=O)(=O)c3ccccc3)ccc2O[C@@H]1CN(C)Cc1ccc(Cl)c(Cl)c1 | inactive
Cc1noc(C)c1NC(=O)N(C)C[C@@H]1Oc2c(NC(=O)NC(C)C)cccc2C(=O)N([C@@H](C)CO)C[C@@H]1C | inactive
Cc1cccc(S(=O)(=O)N2C[C@H](O)COC[C@@H]3O[C@H](CC(=O)NCCCN4CCOCC4)CC[C@H]32)c1 | inactive
C[C@H](CO)N1C[C@H](C)[C@@H](CN(C)S(=O)(=O)c2cn(C)cn2)Oc2ncc(C3=CCCC3)cc2C1=O | inactive
Cn1c(=O)c(=O)n(C)c2cc(S(=O)(=O)N3CCOCC3)ccc21 | inactive
Cn1cnc(=O)c2ccccc21 | inactive
CCc1cccc(NC(=O)O[C@H]2[C@H](OC(=O)Nc3ccccc3-c3ccccc3)[C@H](OC(=O)Nc3ccccc3-c3ccccc3)[C@@H](OC)O[C@@H]2CO)c1 | inactive
O=[N+]([O-])c1ccc(/C=C/CN(C/C=C/c2ccc([N+](=O)[O-])cc2)CCNS(=O)(=O)c2cccc3cnccc23)cc1 | inactive
CCCCN(CCCC)CC(O)c1cc(Cl)cc2c1-c1ccc(Cl)cc1C2=Cc1ccc(Cl)cc1 (configuration not stated) | active
C[C@H](CO)N1C[C@H](C)[C@@H](CN(C)S(=O)(=O)c2cccs2)OCCCC[C@H](C)Oc2ccc(NC(=O)Nc3ccc(C(F)(F)F)cc3)cc2C1=O | inactive
C=C/C=C/[C@@H]1C(=C)CN2[C@H]1[C@H](Cc1ccccc1)OC(=O)[C@@H]2Cc1ccc(-n2cc(COc3ccccc3/C=C(C)/C=C/C(=O)NO)nn2)cc1 | inactive
C[C@H]1CN([C@@H](C)CO)S(=O)(=O)c2ccc(-c3cccnc3)cc2O[C@@H]1CN(C)C(=O)NC1CCCCC1 | inactive
C[C@H](CO)N1C[C@H](C)[C@@H](CN(C)Cc2ccc(-c3ccccc3)cc2)Oc2ccc(NC(=O)Cc3ccccc3)cc2CC1=O | inactive
CO[C@@H]1CN(C)C(=O)c2ccc(NC(=O)NC(C)C)cc2OC[C@H](C)N(Cc2ccc(-c3ccccn3)cc2)C[C@@H]1C | inactive
C[C@@H]1CN([C@H](C)CO)C(=O)c2cc(NS(=O)(=O)c3cccs3)ccc2O[C@@H](C)CCCCO[C@@H]1CN(C)C(=O)CCC(F)(F)F | inactive
Cc1ccc(S(=O)(=O)Nc2ccc3c(c2)C(=O)N([C@@H](C)CO)C[C@H](C)[C@@H](CN(C)Cc2ccc4c(c2)OCO4)OCCCC[C@H](C)O3)cc1 | inactive
C[C@@H]1CN([C@@H](C)CO)C(=O)c2cccc(NC(=O)C3CCCCC3)c2O[C@@H]1CN(C)Cc1ccc(C(=O)Nc2ccccc2N)cc1 | active

Structure (SMILES) | cytotoxicity call
COc1ccc(CN(C)C[C@H]2Oc3ccc(NC(=O)Nc4ccc(C(F)(F)F)cc4)cc3C(=O)N([C@@H](C)CO)C[C@@H]2C)cc1 | active
C[C@H]1CN([C@@H](C)CO)C(=O)CCCn2cc(nn2)CO[C@H]1CN(C)Cc1ccc2c(c1)OCCN2C | inactive
COc1ccc(S(=O)(=O)Nc2cccc3c2O[C@H](CN(C)S(=O)(=O)c2ccccc2)[C@@H](C)CN([C@H](C)CO)C3=O)cc1 | inactive
O=C(C[C@H]1C[C@H]2c3cc(NS(=O)(=O)c4ccc(F)cc4)ccc3O[C@H]2[C@H](CO)O1)NCc1ccccc1 | inactive
COc1ccc(NC(=O)Nc2ccc3c(c2)C(=O)N([C@H](C)CO)C[C@@H](C)[C@@H](CN(C)C(=O)Nc2ccc(C(F)(F)F)cc2)O3)cc1 | inactive
C[C@H](CO)N1C[C@H](C)[C@H](CN(C)C(=O)Nc2ccc(C(F)(F)F)cc2)Oc2ccc(NC(=O)Nc3ccc(F)cc3)cc2CC1=O | inactive
COc1ccc([C@H]2CC=CC[C@H](C)Oc3ccccc3C(=O)N(C)[C@H](Cc3ccccc3)C(=O)N2)c(OC)c1 | inactive
C[C@H]1CN([C@@H](C)CO)C(=O)c2cc(NC(=O)CCCN(C)C)ccc2O[C@@H]1CN(C)S(=O)(=O)c1cn(C)cn1 | inactive
COc1ccc(S(=O)(=O)Nc2cccc3c2O[C@H](CN(C)Cc2ccc(Cl)c(Cl)c2)[C@H](C)CN([C@@H](C)CO)C3=O)cc1 | active
COc1ccc(C#Cc2ccc3c(c2)O[C@H](CN(C)C(=O)c2ccccn2)[C@H](C)CN([C@@H](C)CO)S3(=O)=O)cc1 | active
CC(C)(C(=O)O)c1ccc([C@@H](O)CCCN2CCC(C(O)(c3ccccc3)c3ccccc3)CC2)cc1 | inactive
Nc1nc(S)c2nc[nH]c2n1 | active
COc1ccc([Si](C)(C)[C@H]2[C@H](CCO)O[C@@]3(C(=O)N(Cc4cccc(N5C(=O)c6ccccc6Oc6ccccc65)c4)c4ccccc43)[C@@H]2C)cc1 | active
C[C@@H]1CCCCO[C@H](CN(C)Cc2ccc(C(=O)O)cc2)[C@@H](C)CN([C@@H](C)CO)C(=O)c2cc(NC(=O)Nc3cccc4ccccc34)ccc2O1 | inactive
C[C@@H]1CN([C@@H](C)CO)C(=O)c2cc(NC(=O)Nc3ccc(C(F)(F)F)cc3)ccc2O[C@@H](C)CCCCO[C@H]1CN(C)Cc1ccccc1 | active
C[C@H]1CCCCO[C@@H](CN(C)C(=O)Nc2cccc3ccccc23)[C@@H](C)CN([C@@H](C)CO)C(=O)c2cc(NS(=O)(=O)c3cccs3)ccc2O1 | inactive
Cc1ccc(S(=O)(=O)Nc2ccc3c(c2)CC(=O)N([C@H](C)CO)C[C@H](C)[C@@H](CN(C)C(=O)NC(C)C)O3)cc1 | inactive
CCS(=O)(=O)N1Cc2cc(C(=O)NCCOC)nc(-c3cccc(-c4ccncc4)c3)c2[C@H]1CCO | inactive
COC(=O)[C@@H](N)CS[C@H]1CCCCO1 | inactive

Structure (SMILES) | cytotoxicity call
COc1cc2ccc(=O)oc2c(OC)c1OC | inactive
C[C@@H]1CN([C@@H](C)CO)C(=O)c2cc(NC(=O)CCCCCC(=O)Nc3ccccc3N)ccc2O[C@H]1CN(C)S(=O)(=O)c1cn(C)cn1 | inactive
COc1ccc(S(=O)(=O)N(C)C[C@H]2OCCCC[C@H](C)Oc3ccc(NC(=O)Nc4ccccc4)cc3C(=O)N([C@@H](C)CO)C[C@@H]2C)cc1 | inactive
C[C@H](CO)N1C[C@H](C)[C@H](CN(C)C(=O)Cc2ccccn2)Oc2ncc(-c3cccc(C(=O)N(C)C)c3)cc2C1=O | inactive
COc1ccc(NC(=O)Nc2ccc3c(c2)C(=O)N([C@H](C)CO)C[C@H](C)[C@@H](CN(C)C(=O)Nc2cccc4ccccc24)O3)cc1 | inactive
COc1ccc(S(=O)(=O)N(C)C[C@H]2Oc3ccc(NS(=O)(=O)c4c(C)noc4C)cc3C(=O)N([C@H](C)CO)C[C@@H]2C)cc1 | inactive
O=C(C[C@@H]1C[C@@H]2c3cc(NS(=O)(=O)c4ccc(F)cc4)ccc3O[C@@H]2[C@H](CO)O1)N1CCCCC1 | inactive
CC1C=CC=CC=CC=CC=CC=CC=CC(OC2OC(C)C(O)C(N)C2O)CC2OC(O)(CC(O)CC(O)C(O)CCC(O)CC(O)CC(=O)OC(C)C(C)C1O)CC(O)C2C(=O)O (configuration not stated) | inactive
CC(/C=C/C(=O)NO)=C\c1ccccc1OCc1cn(CCNC(=O)[C@@H](NS(=O)(=O)c2ccc(C)cc2)C(C)C)nn1 | inactive
C[C@H](CO)N1C[C@H](C)[C@@H](CN(C)S(=O)(=O)c2ccc(F)cc2)OCCCC[C@H](C)Oc2ccc(NC(=O)Nc3ccc4c(c3)OCO4)cc2C1=O | inactive
COc1cccc(OC)c1C(=O)NC1C(=O)N2C1SC(C)(C)C2C(=O)[O-].[Na+] (configuration not stated) | inactive
COc1ccc(S(=O)(=O)N(C)C[C@H]2OCCCC[C@H](C)Oc3ccc(NC(=O)C4CCCCC4)cc3C(=O)N([C@@H](C)CO)C[C@@H]2C)cc1 | inactive
C[C@@H]1CN([C@@H](C)CO)C(=O)Cc2cc(NC(=O)C3CC3)ccc2O[C@@H]1CN(C)S(=O)(=O)c1ccccc1 | inactive
C[C@H](CO)N1C[C@H](C)[C@H](CN(C)Cc2cccc(C(F)(F)F)c2)Oc2ncc(/C=C/c3ccccc3)cc2C1=O | active
C[C@@H]1CCCCO[C@@H](CN(C)S(=O)(=O)c2ccc(F)cc2)[C@@H](C)CN([C@@H](C)CO)C(=O)c2cc(NC(=O)Cc3ccccc3)ccc2O1 | active
O=C(C[C@H]1C[C@H]2c3cc(NC(=O)Nc4ccc(C(F)(F)F)cc4)ccc3O[C@H]2[C@H](CO)O1)NCc1cc(F)ccc1F | inactive
C[C@@H]1CN([C@H](C)CO)C(=O)c2cc(NC(=O)c3ccncc3)ccc2O[C@@H](C)CCCCO[C@H]1CN(C)S(=O)(=O)c1cn(C)cn1 | inactive
COc1ccc(S(=O)(=O)N[C@H]2CC[C@@H](CC(=O)N3CCC(Cc4ccccc4)CC3)O[C@@H]2CO)cc1 | inactive
C[C@@H]1CN([C@H](C)CO)C(=O)c2cccc(NC(=O)Nc3ccc(C(F)(F)F)cc3)c2O[C@@H]1CN(C)C(=O)Nc1cccc2ccccc12 | inactive
